This passage reports outcome and AC50 results from PubChem BioAssay (EPA / NIEHS).

The target in test [1] is Transcription factor E2F1 (Homo sapiens) (UniProt Q01094). Kind of test: ATG_E2F_CIS: Attagene CIS-FACTORIAL HepG2 Assay for human E2F Transcription Factor 1 (AID 2282935). The conditions noted are these: HepG2 Attagene cis-reporter, E2F reporter RNA transcripts; actives raise or lower the signal. The gist of the method: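 Transient MRTU transfection of HepG2; 24 h compound exposure; RNA → oligo(dT) RT → PCR → FAM label → HpaI cut → CE fluorescence. Gain/loss of signal fit against DMSO.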
Transcription factor E2F1 (Homo sapiens), sequence (Q01094 whole entry, looked up): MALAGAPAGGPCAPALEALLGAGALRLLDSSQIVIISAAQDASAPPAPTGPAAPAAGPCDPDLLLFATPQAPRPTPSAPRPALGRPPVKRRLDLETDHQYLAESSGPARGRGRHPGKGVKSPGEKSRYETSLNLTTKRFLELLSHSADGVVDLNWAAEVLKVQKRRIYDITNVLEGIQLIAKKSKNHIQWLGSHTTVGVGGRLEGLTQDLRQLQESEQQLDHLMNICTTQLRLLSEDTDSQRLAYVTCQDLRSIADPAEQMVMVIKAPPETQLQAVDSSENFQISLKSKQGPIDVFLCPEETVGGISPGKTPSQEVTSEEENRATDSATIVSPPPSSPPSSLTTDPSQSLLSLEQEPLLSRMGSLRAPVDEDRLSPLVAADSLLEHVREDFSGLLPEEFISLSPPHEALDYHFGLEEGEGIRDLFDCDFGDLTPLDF

Test [2] is described as follows: ATG_E_Box_CIS: Attagene CIS-FACTORIAL HepG2 Assay for human Enhancer Box (E-box) (AID 2282936). The conditions noted are these: HepG2 E-box cis-reporter transcription, actives raise or lower the signal. The gist of the method:
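Transiently transfected HepG2, endogenous TF-driven reporters, 24 h dosing. Readout: RT-PCR plus capillary electrophoresis of fluorescent reporter fragments. Gain or loss of signal fitted bidirectionally against DMSO baseline.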

The nature of test [3]: ATG_M_61_CIS: Attagene CIS-FACTORIAL HepG2 Assay for M61 Transcription Factor (Internal Marker) (AID 2282937). The conditions noted are these: HepG2 Attagene CIS-FACTORIAL M61 internal marker reporter; actives raise or lower the signal. In outline: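 Transfect HepG2 with MRTUs; dose 24 h; isolate RNA; reverse-transcribe with DNase I treatment; PCR-amplify, FAM-label and cut with HpaI for 2 h at 37 C; resolve by CE. Bidirectional fitting against DMSO.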

Test [4] in a line: ATG_EGR_CIS: Attagene CIS-FACTORIAL HepG2 Assay for human Early Growth Response 1 (EGR1) (AID 2282938). The conditions noted are these: HepG2 Attagene CIS-FACTORIAL EGR reporter mRNA; actives raise or lower the signal. The gist of the method: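 After a 24 h treatment of transiently transfected HepG2 cells, total RNA was reverse-transcribed and reporter sequences PCR-amplified, labelled and run on capillary electrophoresis. Reporters sit under cis-regulatory promoters sensing endogenous factors.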

Test [5] can be described thus: ATG_ERE_CIS: Attagene CIS-FACTORIAL HepG2 Assay for Estrogen Response Element (ERE) (AID 2282940). The conditions noted are these: HepG2 ERE cis-reporter, Attagene RNA transcript; actives raise or lower the signal. In outline: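 HepG2, transient cis-reporter units, 24 h exposure. RNA isolated, oligo(dT) RT, reporter-specific PCR, FAM extension, HpaI cut, CE detection. Gain/loss-of-signal vs DMSO.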

The nature of test [6]: ATG_Ets_CIS: Attagene CIS-FACTORIAL HepG2 Assay for human Erythroblast Transformation Specific (ETS) (AID 2282941). The conditions noted are these: HepG2 ETS cis-reporter transcription, actives raise or lower the signal. The gist of the method: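 Endogenous transcription factor activity read as reporter mRNA via RT-PCR and capillary electrophoresis, with gain or loss fitted bidirectionally against DMSO. Human HepG2 liver cells, transiently transfected CIS reporter constructs, 24 h exposure.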

In test [7] the target is Hepatocyte nuclear factor 3-beta (Homo sapiens) (UniProt Q9Y261). The test can be described thus: ATG_FoxA2_CIS: Attagene CIS-FACTORIAL HepG2 Assay for human Forkhead box A2 (FOXA2) (AID 2282942). The conditions noted are these: HepG2 cis-reporter transcription factor activity, 24 h; actives raise or lower the signal. In outline: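 24 h dosing of HepG2 bearing cis-reporter constructs; mRNA readout by RT-PCR/CE fluorescence; bidirectional fit, DMSO baseline.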
Hepatocyte nuclear factor 3-beta (Homo sapiens), sequence (Q9Y261 whole entry, looked up): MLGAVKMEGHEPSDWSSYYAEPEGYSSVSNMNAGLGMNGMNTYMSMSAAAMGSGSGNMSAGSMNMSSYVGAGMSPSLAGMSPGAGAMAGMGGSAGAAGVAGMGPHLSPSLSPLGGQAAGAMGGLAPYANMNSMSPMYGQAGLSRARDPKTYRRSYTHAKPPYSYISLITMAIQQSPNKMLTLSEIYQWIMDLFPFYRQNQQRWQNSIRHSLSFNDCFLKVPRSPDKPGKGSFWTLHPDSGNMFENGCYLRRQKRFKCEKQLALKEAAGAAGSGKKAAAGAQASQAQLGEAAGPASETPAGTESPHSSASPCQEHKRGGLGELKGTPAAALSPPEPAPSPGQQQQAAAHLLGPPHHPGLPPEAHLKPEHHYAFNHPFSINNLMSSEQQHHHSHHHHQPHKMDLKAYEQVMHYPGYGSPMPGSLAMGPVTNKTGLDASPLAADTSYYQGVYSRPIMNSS

A short description of test [8]: ATG_FoxO_CIS: Attagene CIS-FACTORIAL HepG2 Assay for human Forkhead box O (FoxO) (AID 2282943). The conditions noted are these: HepG2 Attagene cis-reporter, FoxO element, mRNA; actives raise or lower the signal. The gist of the method:
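Transfected HepG2 reporter cells exposed to test chemical for 24 h; reporter RNA measured by reverse transcription, PCR and fluorescent capillary electrophoresis; curves fitted for increases and decreases against DMSO.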

Test [9] is described as follows: ATG_GATA_CIS: Attagene CIS-FACTORIAL HepG2 Assay for human GATA Binding Protein (AID 2282944). The conditions noted are these: HepG2 GATA cis-element reporter, Attagene multiplex mRNA; actives raise or lower the signal. The gist of the method:
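DMSO serves as negative control and baseline for bidirectional fitting of reporter mRNA changes. HepG2 cells bearing transiently transfected cis-promoter reporters were exposed 24 h; transcripts detected via RT-PCR and capillary electrophoresis.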

Test [10] is described as follows: ATG_GLI_CIS: Attagene CIS-FACTORIAL HepG2 Assay for human Zinc Finger Protein GLI1 (AID 2282945). The conditions noted are these: HepG2, Attagene cis-factorial reporter mRNA, GLI element; actives raise or lower the signal. The gist of the method:
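Transiently transfected HepG2 cells report endogenous transcription factor activity via cis-element-driven reporter units. After 24 h compound exposure, reporter mRNA was measured by RT-PCR with capillary electrophoresis; bidirectional fitting against DMSO baseline.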

Test [11] can be described thus: ATG_GRE_CIS: Attagene CIS-FACTORIAL HepG2 Assay for human Glucocorticoid Response Elements (GRE) (AID 2282947). The conditions noted are these: HepG2 GRE cis-reporter, Attagene multiplex mRNA; actives raise or lower the signal. In outline: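 Read-out: fluorescent reporter-transcript fragments separated by capillary electrophoresis after RT-PCR. Transiently transfected HepG2 cells carrying cis-element-driven reporter units were dosed for 24 h; gain or loss of signal fitted against DMSO control.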

A short description of test [12]: ATG_ISRE_CIS: Attagene CIS-FACTORIAL HepG2 Assay for human Interferon Regulatory Factor 1 (IRF1) binding to an Interferon-Stimulated Response Element (ISRE) (AID 2282948). The conditions noted are these: HepG2 ISRE cis-reporter (Attagene), mRNA transcription readout; actives raise or lower the signal. The gist of the method: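 Endogenous transcription factor activity read as reporter transcript abundance via RT-PCR and capillary electrophoresis. HepG2 cells transiently transfected, 24 h chemical exposure. Gain or loss fitted against DMSO baseline.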

Test [13] is described as follows: ATG_M_32_CIS: Attagene CIS-FACTORIAL HepG2 Assay for M32 Transcription Factor (Internal Marker) (AID 2282949).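 Further: background control marker of the multiplexed CIS panel rather than a real target.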 The conditions noted are these: HepG2 Attagene cis-factorial M32 reporter, mRNA; actives raise or lower the signal. The gist of the method:
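Transient MRTU transfection of HepG2; 24 h compound treatment; TriZol RNA, oligo(dT) RT, reporter PCR, 6-FAM primer extension, HpaI cut, CE. Gain/loss of signal vs DMSO.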

A short description of test [14]: ATG_M_06_CIS: Attagene CIS-FACTORIAL HepG2 Assay for M06 Transcription Factor (Internal Marker) (AID 2282950). The conditions noted are these: HepG2 Attagene CIS-FACTORIAL M06 internal marker reporter; actives raise or lower the signal. In outline:
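Fluorescence-labelled RT-PCR products from cis-promoter reporter units, cut with HpaI and resolved by capillary electrophoresis, give the signal. Cells are human HepG2, dosed for 24 h. Serves as background control, fitted relative to DMSO.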

For test [15], the target named is Hypoxia-inducible factor 1-alpha (Homo sapiens) (UniProt Q16665). The test can be described thus: ATG_HIF1a_CIS: Attagene CIS-FACTORIAL HepG2 Assay for human Hypoxia Inducible Factor 1 (HIF1A) (AID 2282951). The conditions noted are these: HepG2 Attagene cis-factorial HIF1a reporter transcription; actives raise or lower the signal. In outline: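 After 24 h chemical exposure of reporter-transfected HepG2 cells, reporter cDNA was PCR-amplified, labelled by 6-FAM primer extension (2 min 95 C, 20 s 68 C, 10 min 72 C), HpaI-cut (2 h, 37 C) and analysed by CE.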
Hypoxia-inducible factor 1-alpha (Homo sapiens), sequence (Q16665 whole entry, looked up): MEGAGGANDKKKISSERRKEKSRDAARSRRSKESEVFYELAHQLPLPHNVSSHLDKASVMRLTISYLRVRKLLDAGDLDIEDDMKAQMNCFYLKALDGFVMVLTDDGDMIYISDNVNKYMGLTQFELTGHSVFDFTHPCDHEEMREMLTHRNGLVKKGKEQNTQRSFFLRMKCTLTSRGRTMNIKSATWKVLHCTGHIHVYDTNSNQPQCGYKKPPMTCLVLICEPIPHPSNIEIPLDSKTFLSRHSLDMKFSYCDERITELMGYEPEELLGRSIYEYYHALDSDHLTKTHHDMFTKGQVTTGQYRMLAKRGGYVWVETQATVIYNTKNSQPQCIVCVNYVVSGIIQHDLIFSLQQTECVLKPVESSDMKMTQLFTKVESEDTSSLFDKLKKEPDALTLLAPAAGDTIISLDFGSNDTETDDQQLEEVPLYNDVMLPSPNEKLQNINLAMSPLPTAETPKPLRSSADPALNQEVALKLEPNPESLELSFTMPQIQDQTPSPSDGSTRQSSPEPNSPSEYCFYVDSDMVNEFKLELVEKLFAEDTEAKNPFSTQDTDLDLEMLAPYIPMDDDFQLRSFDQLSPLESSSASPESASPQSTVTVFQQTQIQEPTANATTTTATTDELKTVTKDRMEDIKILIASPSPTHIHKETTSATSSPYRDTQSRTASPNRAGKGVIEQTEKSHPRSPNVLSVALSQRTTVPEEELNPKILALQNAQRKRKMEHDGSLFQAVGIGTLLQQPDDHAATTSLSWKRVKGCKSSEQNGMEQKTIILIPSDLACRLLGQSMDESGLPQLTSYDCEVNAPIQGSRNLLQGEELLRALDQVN

Test [16] deals with Hepatocyte nuclear factor 6 (Homo sapiens) (UniProt Q9UBC0). Kind of test: ATG_HNF6_CIS: Attagene CIS-FACTORIAL HepG2 Assay for human Hepatocyte Nuclear Factor 6 (HNF6) (AID 2282952). The conditions noted are these: HepG2 Attagene cis-factorial HNF6 reporter transcription; actives raise or lower the signal. In outline:
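Twenty-four-hour chemical treatment of reporter-transfected HepG2 cells precedes RNA isolation, DNase-treated reverse transcription and PCR of reporter sequences. Labelled fragments are sized by capillary electrophoresis and fitted bidirectionally versus DMSO.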

The target of test [17] is Heat shock factor protein 1 (Homo sapiens) (UniProt Q00613). The test can be described thus: ATG_HSE_CIS: Attagene CIS-FACTORIAL HepG2 Assay for human Heat Shock Transcription Factor 1 (HSE) (AID 2282953). The conditions noted are these: HepG2 HSE cis-reporter, Attagene RNA transcription; actives raise or lower the signal. The gist of the method:
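After a 24 h incubation with test chemical, transfected HepG2 cells were harvested for RNA; reporter transcripts were measured by RT-PCR and capillary electrophoresis. Values reflect gain or loss of signal relative to DMSO.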

The nature of test [18]: ATG_MRE_CIS: Attagene CIS-FACTORIAL HepG2 Assay for human Metal Responsive Element (MRE) (AID 2282954). The conditions noted are these: HepG2 MRE cis-reporter transcription, Attagene multiplex; actives raise or lower the signal. In outline: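 RT-PCR/capillary electrophoresis readout of reporter mRNA, 24 h post-dosing, in HepG2 cells transfected with multiplexed cis-regulated reporter constructs. Gain or loss of signal fitted bidirectionally against DMSO baseline.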

Test [19] can be described thus: ATG_M_19_CIS: Attagene CIS-FACTORIAL HepG2 Assay for M19 Transcription Factor (Internal Marker) (AID 2282939). The conditions noted are these: HepG2 Attagene CIS-FACTORIAL M19 internal marker reporter; actives raise or lower the signal. The gist of the method: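 Following a 24 h exposure, RNA from transfected HepG2 cells was reverse-transcribed, PCR-amplified with reporter-specific primers, end-labelled with 6-FAM and HpaI-digested before capillary separation. Values represent gain or loss versus DMSO.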

Test [20] concerns the target Bile acid receptor (Homo sapiens) (UniProt Q96RI1). The test can be described thus: ATG_IR1_CIS: Attagene CIS-FACTORIAL HepG2 Assay for human Nuclear Receptor Subfamily 1 Group H Member 4 (NR1H4), IR1 submotif (AID 2282946). The conditions noted are these: IR1 reporter transcription, actives raise or lower the signal. In outline: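 Fluorescence of capillary-separated, HpaI-digested RT-PCR reporter products gave IR1-element mRNA induction in HepG2 cells 24 h after dosing. Endogenous transcription factors drove the cis-regulated reporters; activity was fitted bidirectionally against DMSO.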

Calls of active or inactive are those of the source. How the source made its calls: active means hit-call score of the fitted dose curve at least 0.9, where 1 is the maximum; inactive means score below 0.9. Peptide text beside a SMILES is read from it.

Hepatocyte nuclear factor 6 (Homo sapiens), sequence (Q9UBC0 whole entry, looked up, the tested form may be a part): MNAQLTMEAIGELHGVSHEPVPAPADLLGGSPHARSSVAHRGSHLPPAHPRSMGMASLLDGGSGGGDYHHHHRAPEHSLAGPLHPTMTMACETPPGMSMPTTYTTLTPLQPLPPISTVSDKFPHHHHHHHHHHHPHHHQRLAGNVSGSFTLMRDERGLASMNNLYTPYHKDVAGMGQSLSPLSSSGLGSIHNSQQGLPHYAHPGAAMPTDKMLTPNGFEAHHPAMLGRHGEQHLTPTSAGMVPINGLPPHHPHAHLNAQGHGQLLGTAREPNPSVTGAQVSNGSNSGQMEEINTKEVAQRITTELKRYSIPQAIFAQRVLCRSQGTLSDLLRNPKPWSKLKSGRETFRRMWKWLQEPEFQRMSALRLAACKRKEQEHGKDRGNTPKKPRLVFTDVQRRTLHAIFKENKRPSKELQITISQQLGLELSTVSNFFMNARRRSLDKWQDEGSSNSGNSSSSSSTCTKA
Bile acid receptor (Homo sapiens), sequence (Q96RI1 whole entry, looked up): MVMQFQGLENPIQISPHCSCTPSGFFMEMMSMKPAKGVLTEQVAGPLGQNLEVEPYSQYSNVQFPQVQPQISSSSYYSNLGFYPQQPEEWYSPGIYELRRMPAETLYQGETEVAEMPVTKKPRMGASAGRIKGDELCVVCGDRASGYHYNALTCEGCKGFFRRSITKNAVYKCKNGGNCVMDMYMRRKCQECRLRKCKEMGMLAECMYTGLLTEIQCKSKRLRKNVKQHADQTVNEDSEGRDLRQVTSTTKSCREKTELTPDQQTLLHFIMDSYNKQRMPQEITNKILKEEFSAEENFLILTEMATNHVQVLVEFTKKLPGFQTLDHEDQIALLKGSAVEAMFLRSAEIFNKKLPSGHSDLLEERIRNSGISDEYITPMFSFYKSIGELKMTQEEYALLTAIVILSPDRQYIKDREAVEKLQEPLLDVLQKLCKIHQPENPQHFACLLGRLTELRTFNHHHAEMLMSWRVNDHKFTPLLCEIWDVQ
Heat shock factor protein 1 (Homo sapiens), sequence (Q00613 whole entry, looked up): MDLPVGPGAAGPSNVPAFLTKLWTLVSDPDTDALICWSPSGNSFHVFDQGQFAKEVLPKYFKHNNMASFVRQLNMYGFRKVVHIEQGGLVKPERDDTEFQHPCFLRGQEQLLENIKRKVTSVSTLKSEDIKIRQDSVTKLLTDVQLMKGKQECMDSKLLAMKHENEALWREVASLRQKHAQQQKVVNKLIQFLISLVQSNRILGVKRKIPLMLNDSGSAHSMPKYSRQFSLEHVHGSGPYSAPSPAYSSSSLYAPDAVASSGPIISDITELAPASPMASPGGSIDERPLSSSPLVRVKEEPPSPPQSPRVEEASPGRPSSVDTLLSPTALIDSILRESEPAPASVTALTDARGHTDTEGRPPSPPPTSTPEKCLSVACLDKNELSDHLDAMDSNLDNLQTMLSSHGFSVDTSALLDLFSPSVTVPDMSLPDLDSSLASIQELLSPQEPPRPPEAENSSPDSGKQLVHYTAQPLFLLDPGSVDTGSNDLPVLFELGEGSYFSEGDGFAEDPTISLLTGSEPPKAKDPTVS

For `CO[Si](C)(C)OC`, the compound was called inactive in [1], in test [2], in test [3], in test [4], in test [5] and in test [6]. In addition, the compound was classed as inactive in [7], in test [8], in test [9], in test [10], in test [11] and in test [12]. The compound was classed as inactive in test [13], in test [14], in [15], in test [16], in test [17] and in test [18].
Consider `CC(=O)OCC=C(C)C`, for which the result in [1], in test [2], in test [3], in [19], in [5] and in test [6] was inactive. In addition, the compound was called inactive in [7], in test [8], in test [9], in test [10], in test [11] and in test [12]. The outcome in [13], in test [14], in test [15], in test [16], in test [17] and in test [18] was inactive.
`CCN1CN(CC)CN(CC)C1`: the compound was classed as inactive in test [1], in [2], in test [3], in test [19], in [5] and in test [7]. In addition, the result in test [8], in test [9], in [20], in [13], in test [14] and in [16] was inactive. In addition, the AC50 in test [6] is 175 µM (active); in test [10], 141 µM (active); in test [11] it was 97 µM (active); in [12] it was 146 µM (active); in test [17] it was 174 µM (active); in test [18], 166 µM (active).
In the case of `CCCCCCCCCCCCCc1ccccc1`, the call in test [1], in test [2], in [3], in test [19], in test [5] and in [6] was inactive. Moreover, the result in test [7], in test [8], in [9], in test [10], in test [20] and in test [11] was inactive. For the same compound, the compound was called inactive in [14], in [15], in test [16] and in test [18].
As to `O=C1CCCCCCCCCCCN1`, the result in [1], in [2], in [3], in test [4], in test [5] and in test [6] was inactive. The result in [7], in [8], in [9], in test [10], in test [11] and in test [13] was inactive. For the same compound, the compound was classed as inactive in [14], in [15], in [16], in test [17] and in test [18].
With `O=C(Cl)c1ccc(C(=O)Cl)cc1`, the compound was classed as inactive in test [1], in [2], in test [3], in [4], in test [5] and in test [6]. Moreover, the call in test [7], in test [8], in [9], in [10], in test [11] and in test [13] was inactive. Besides, the compound was called inactive in [14], in [16], in test [17] and in test [18].
Consider `COC(=O)[C@H](Cc1ccccc1)NC(=O)[C@@H](N)CC(=O)O` (H-Asp-Phe-OMe), for which the result in test [1], in [2], in [3], in [19], in test [6] and in test [7] was inactive. Further, the compound was classed as inactive in [8], in test [9], in [10], in test [20], in test [11] and in test [12]. Further, the compound was classed as inactive in test [13], in [14], in test [15], in test [16], in [17] and in [18]. In test [5], the AC50 is 42.1 µM (active).
Turning to `Nc1ccc(O)c([N+](=O)[O-])c1`, the compound was classed as inactive in test [1], in test [2], in [3], in [19], in test [5] and in [6]. In addition, the call in test [7], in test [8], in test [9], in [10], in test [11] and in [12] was inactive. Besides, the call in test [13], in [14], in [15], in [16] and in test [18] was inactive.
